Reference: ChEMBL document CHEMBL1961873, “Compounds: GSK PKIS; Assays: Nanosyn kinase panel” (2012)
Where “and” joins values, the source holds several entries; their conditions need not be identical. Equal values may be shown once.

What was measured:
[1] = target: T1, Serine/threonine-protein kinase Nek9 (Homo sapiens) (UniProt Q8TD19); details: at 1 µM;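 also: each value is a mean percent inhibition of NEK9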
T1 sequence (whole entry): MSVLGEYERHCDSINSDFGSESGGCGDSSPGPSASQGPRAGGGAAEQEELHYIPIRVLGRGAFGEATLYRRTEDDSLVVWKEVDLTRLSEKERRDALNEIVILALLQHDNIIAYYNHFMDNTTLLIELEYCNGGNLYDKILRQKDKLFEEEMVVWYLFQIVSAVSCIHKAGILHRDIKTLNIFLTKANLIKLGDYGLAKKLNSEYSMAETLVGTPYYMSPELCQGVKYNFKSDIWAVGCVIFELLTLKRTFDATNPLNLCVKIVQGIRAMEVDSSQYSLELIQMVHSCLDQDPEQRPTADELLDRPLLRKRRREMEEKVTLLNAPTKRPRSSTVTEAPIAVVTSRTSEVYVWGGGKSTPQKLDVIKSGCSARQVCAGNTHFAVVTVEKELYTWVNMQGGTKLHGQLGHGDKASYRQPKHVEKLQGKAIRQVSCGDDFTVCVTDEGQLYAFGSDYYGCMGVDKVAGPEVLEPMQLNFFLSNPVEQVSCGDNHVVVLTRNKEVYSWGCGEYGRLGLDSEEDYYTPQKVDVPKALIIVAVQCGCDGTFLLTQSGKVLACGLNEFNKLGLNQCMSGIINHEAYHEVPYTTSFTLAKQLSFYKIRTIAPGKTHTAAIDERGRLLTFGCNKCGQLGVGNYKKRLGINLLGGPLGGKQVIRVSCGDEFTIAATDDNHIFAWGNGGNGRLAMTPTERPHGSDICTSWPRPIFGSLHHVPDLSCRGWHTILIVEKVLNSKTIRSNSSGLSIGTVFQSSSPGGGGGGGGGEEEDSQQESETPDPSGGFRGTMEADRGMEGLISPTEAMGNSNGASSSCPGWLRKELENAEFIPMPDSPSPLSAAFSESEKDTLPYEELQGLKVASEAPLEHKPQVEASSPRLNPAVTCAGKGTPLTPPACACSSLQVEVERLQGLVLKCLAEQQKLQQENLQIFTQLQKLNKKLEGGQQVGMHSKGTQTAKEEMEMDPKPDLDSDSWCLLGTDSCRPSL

[2] = target: Serine/threonine-protein kinase PLK1 (Homo sapiens) (UniProt P53350); details: at 0.1 µM
[3] = target: Serine/threonine-protein kinase PLK1 (Homo sapiens) (UniProt P53350); details: at 1 µM
[4] = target: T2, Dual specificity protein kinase TTK (Homo sapiens) (UniProt P33981); details: at 0.1 µM
T2 sequence (whole entry): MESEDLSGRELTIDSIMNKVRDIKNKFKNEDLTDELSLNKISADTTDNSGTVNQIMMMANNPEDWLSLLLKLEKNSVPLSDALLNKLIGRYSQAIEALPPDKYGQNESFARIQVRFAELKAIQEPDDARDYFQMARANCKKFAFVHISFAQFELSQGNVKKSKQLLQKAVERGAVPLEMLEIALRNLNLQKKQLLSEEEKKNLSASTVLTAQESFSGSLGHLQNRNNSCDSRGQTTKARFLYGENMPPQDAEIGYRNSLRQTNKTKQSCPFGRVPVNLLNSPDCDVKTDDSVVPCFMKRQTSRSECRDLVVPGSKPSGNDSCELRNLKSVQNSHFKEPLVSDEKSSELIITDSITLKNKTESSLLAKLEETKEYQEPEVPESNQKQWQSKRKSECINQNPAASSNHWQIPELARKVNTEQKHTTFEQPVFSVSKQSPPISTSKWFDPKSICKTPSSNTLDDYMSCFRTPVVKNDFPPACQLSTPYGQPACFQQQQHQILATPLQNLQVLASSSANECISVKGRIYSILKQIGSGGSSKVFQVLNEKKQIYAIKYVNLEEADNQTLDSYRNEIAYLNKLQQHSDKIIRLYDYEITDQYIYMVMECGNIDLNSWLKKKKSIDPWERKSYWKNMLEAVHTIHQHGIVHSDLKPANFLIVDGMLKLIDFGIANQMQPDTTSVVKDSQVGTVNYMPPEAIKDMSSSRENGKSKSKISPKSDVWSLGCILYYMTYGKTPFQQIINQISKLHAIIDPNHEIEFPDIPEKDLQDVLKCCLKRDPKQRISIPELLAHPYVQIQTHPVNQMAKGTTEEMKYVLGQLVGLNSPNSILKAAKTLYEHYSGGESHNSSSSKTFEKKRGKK

[5] = test system: T3, Receptor-type tyrosine-protein kinase FLT3 (Homo sapiens), P36888 [D835Y]; details: at 1 µM
T3 sequence (whole entry): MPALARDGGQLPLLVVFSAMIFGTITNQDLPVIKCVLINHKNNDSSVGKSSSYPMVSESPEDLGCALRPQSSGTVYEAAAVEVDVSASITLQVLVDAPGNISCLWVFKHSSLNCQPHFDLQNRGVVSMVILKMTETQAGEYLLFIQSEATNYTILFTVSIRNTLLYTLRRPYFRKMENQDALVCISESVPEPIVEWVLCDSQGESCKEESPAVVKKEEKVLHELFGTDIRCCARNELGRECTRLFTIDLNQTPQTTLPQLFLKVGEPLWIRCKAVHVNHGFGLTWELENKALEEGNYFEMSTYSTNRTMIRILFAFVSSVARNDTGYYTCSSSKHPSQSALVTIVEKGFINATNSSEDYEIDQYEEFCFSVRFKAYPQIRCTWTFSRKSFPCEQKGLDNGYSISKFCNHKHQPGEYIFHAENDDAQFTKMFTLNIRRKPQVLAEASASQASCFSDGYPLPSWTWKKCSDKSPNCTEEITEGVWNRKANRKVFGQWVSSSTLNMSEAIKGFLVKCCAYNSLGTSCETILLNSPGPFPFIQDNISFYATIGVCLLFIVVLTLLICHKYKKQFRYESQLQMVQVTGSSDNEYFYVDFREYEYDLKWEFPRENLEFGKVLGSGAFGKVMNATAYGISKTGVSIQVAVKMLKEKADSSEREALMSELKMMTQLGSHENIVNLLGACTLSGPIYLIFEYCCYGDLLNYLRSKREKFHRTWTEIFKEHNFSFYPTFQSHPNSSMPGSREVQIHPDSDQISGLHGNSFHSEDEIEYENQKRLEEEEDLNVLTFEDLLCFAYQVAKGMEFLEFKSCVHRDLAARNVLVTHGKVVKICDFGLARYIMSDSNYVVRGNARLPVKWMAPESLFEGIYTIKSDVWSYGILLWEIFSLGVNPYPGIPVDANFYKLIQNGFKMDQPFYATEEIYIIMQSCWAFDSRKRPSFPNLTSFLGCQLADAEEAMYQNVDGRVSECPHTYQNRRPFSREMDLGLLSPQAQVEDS

[6] = target: Vascular endothelial growth factor receptor 3 (Homo sapiens) (UniProt P35916); details: at 0.1 µM
[7] = target: Vascular endothelial growth factor receptor 3 (Homo sapiens) (UniProt P35916); details: at 1 µM
[8] = target: Macrophage colony-stimulating factor 1 receptor (Homo sapiens) (UniProt P07333); details: at 0.1 µM
[9] = target: Macrophage colony-stimulating factor 1 receptor (Homo sapiens) (UniProt P07333); details: at 1 µM
[10] = target: Tyrosine-protein kinase Fyn (Homo sapiens) (UniProt P06241); details: at 0.1 µM
[11] = target: Tyrosine-protein kinase Fyn (Homo sapiens) (UniProt P06241); details: at 1 µM
[12] = target: Tyrosine-protein kinase HCK (Homo sapiens) (UniProt P08631); details: at 0.1 µM
[13] = target: Tyrosine-protein kinase HCK (Homo sapiens) (UniProt P08631); details: at 1 µM
[14] = target: Insulin-like growth factor 1 receptor (Homo sapiens) (UniProt P08069); details: at 0.1 µM
[15] = target: Insulin-like growth factor 1 receptor (Homo sapiens) (UniProt P08069); details: at 1 µM
[16] = target: Insulin receptor (Homo sapiens) (UniProt P06213); details: at 0.1 µM
[17] = target: Insulin receptor (Homo sapiens) (UniProt P06213); details: at 1 µM
[18] = target: Insulin receptor-related protein (Homo sapiens) (UniProt P14616); details: at 0.1 µM
[19] = target: Insulin receptor-related protein (Homo sapiens) (UniProt P14616); details: at 1 µM
[20] = target: T4, Tyrosine-protein kinase ITK/TSK (Homo sapiens) (UniProt Q08881); details: at 0.1 µM;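 also: mean percent inhibition of ITK from the GSK PKIS screen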
T4 sequence (whole entry): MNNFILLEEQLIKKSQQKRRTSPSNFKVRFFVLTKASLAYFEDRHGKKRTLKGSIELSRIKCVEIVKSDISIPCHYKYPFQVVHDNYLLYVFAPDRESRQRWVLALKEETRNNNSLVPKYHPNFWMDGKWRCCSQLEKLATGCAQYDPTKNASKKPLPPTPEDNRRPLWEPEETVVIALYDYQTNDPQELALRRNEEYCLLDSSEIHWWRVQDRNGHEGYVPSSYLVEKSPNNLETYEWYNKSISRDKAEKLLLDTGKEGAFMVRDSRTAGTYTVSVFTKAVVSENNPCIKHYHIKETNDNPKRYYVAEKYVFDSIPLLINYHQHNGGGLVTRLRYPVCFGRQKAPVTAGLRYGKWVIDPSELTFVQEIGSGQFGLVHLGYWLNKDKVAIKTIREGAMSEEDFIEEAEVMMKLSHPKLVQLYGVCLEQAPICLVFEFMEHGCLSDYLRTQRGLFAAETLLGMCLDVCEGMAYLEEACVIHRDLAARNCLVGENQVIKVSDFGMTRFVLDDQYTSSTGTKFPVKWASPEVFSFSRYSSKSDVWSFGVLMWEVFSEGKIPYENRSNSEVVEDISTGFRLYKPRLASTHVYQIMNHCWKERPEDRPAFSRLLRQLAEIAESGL

Chain of Insulin receptor-related protein (Homo sapiens) (P14616 27-742 limits assumed): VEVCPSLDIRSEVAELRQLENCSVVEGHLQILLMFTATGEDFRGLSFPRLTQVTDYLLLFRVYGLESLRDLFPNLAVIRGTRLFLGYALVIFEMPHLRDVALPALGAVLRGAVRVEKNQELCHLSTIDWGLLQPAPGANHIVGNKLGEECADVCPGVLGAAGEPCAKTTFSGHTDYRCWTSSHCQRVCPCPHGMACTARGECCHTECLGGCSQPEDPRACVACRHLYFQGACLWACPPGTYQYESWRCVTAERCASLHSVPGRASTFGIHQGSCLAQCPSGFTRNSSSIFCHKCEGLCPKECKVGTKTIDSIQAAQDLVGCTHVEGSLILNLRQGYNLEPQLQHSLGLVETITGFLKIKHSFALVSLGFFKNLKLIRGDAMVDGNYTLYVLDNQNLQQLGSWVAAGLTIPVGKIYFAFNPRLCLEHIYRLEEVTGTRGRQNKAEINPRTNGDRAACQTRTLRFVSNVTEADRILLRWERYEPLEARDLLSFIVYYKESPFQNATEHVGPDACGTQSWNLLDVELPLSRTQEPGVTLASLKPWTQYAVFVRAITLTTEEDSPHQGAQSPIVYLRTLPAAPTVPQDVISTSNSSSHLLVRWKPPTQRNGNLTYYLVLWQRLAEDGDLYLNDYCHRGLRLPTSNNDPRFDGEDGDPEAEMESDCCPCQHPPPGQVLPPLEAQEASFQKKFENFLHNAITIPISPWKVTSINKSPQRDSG
Chain of Insulin receptor-related protein (Homo sapiens) (P14616 747-1297 limits assumed): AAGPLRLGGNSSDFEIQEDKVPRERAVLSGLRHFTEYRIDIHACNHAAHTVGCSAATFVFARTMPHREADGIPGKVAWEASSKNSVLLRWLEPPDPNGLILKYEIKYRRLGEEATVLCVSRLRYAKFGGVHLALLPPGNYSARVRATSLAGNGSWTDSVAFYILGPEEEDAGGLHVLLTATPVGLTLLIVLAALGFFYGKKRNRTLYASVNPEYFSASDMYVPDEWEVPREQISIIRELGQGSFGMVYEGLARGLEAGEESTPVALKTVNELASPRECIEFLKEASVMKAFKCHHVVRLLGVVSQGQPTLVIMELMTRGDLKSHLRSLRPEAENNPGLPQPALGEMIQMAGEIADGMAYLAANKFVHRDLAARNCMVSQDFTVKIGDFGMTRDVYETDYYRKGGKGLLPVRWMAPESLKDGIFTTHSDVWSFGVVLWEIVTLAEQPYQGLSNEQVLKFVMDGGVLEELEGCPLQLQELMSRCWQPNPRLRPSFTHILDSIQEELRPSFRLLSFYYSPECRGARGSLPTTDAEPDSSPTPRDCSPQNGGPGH
Chain of Serine/threonine-protein kinase PLK1 (Homo sapiens) (P53350 whole entry): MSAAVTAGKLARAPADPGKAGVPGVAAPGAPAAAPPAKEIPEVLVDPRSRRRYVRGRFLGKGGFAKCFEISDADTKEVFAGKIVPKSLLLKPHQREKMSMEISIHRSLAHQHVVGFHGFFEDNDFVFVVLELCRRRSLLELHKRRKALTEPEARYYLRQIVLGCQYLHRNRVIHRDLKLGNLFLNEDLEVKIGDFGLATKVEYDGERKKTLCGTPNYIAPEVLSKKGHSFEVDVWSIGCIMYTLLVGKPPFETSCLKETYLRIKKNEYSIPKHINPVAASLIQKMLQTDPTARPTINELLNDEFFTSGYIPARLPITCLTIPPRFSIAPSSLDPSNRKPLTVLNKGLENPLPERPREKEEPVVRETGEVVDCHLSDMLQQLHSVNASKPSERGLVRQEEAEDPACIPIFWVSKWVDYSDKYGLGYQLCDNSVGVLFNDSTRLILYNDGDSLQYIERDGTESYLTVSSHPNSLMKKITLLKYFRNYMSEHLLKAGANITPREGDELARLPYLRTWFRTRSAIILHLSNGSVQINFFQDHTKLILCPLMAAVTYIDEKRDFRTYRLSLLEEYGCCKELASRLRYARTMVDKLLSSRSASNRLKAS
Chain of Insulin-like growth factor 1 receptor (Homo sapiens) (P08069 31-736 limits assumed): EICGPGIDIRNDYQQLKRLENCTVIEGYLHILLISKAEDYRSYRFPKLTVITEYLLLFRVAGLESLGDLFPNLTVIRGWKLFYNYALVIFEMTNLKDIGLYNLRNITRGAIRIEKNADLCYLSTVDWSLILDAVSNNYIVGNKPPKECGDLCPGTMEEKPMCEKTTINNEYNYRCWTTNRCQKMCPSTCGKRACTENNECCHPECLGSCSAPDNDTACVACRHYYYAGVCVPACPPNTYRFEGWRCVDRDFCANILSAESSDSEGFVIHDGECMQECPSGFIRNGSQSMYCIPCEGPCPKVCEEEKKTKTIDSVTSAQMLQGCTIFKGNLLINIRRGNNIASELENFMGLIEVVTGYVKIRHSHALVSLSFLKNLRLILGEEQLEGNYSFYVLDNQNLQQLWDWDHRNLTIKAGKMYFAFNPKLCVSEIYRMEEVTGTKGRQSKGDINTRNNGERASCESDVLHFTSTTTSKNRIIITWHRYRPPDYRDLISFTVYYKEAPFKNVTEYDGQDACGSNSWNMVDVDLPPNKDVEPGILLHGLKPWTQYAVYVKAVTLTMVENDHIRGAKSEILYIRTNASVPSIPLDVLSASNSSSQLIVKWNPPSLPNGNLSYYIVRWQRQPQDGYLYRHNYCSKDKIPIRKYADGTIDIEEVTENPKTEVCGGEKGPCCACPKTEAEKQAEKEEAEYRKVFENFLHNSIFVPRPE
Chain of Insulin-like growth factor 1 receptor (Homo sapiens) (P08069 741-1367 limits assumed): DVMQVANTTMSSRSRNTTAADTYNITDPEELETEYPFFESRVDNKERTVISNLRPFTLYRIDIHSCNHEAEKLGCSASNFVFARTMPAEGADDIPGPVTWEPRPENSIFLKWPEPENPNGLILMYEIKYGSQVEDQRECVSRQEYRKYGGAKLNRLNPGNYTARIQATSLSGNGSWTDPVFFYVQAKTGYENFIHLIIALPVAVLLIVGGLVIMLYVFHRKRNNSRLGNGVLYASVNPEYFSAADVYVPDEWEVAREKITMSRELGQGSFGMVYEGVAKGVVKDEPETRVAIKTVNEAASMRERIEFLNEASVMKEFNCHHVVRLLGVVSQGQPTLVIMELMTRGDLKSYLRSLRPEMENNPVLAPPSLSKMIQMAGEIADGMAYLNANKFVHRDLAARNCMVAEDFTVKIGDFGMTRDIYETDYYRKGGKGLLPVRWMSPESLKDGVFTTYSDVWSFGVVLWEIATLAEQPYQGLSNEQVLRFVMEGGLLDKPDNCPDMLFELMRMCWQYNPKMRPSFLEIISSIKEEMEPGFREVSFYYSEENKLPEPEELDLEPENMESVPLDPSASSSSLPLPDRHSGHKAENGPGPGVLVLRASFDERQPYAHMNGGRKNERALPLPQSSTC
Chain of Macrophage colony-stimulating factor 1 receptor (Homo sapiens) (P07333 whole entry): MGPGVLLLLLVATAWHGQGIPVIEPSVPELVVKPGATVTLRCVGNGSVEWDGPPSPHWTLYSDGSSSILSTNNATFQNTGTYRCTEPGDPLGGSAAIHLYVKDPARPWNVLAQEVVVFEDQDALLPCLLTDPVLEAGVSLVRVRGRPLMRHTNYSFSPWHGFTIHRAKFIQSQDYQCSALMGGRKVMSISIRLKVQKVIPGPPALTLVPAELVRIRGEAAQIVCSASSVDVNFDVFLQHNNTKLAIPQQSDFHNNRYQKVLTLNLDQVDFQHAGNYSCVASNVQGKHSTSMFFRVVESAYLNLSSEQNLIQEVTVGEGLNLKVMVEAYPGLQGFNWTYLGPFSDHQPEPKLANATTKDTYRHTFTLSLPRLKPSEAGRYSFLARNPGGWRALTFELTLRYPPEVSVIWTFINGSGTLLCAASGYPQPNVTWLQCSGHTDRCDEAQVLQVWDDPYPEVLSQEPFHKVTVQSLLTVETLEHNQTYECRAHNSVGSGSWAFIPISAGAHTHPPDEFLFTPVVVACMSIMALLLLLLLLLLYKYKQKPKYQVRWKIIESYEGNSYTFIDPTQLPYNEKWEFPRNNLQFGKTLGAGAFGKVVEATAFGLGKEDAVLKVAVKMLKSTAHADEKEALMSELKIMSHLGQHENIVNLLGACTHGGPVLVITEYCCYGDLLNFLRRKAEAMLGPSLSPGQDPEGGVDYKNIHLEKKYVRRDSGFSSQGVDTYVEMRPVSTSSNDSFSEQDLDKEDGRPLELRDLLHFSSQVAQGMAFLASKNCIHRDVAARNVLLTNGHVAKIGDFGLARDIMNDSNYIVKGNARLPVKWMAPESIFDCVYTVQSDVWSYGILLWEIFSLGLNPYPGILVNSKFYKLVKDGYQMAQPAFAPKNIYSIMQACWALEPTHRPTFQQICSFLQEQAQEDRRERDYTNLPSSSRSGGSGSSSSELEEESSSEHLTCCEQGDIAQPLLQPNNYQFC
Chain of Tyrosine-protein kinase HCK (Homo sapiens) (P08631 2-526 limits assumed): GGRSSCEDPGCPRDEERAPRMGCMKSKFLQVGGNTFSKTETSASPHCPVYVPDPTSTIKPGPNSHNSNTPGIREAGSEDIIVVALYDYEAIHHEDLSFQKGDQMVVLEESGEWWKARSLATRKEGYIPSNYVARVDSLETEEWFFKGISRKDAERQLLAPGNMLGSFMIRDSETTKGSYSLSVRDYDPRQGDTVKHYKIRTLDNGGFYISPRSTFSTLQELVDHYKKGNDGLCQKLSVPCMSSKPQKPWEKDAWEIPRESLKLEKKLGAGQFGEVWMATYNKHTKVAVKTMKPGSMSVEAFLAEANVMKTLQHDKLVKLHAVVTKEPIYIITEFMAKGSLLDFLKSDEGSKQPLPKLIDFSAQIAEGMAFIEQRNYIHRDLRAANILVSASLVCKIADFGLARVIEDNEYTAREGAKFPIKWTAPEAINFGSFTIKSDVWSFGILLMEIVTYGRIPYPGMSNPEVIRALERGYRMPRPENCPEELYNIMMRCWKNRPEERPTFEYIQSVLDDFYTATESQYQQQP

Compound | inhibition [1] | inhibition [2] | inhibition [3] | inhibition [4] | inhibition [5] | inhibition [6] | inhibition [7] | inhibition [8] | inhibition [9] | inhibition [10] | inhibition [11] | inhibition [12] | inhibition [13] | inhibition [14] | inhibition [15] | inhibition [16] | inhibition [17] | inhibition [18] | inhibition [19] | inhibition [20]
COc1cccc(-n2ncc3c(N/N=C/c4ccc(C(=O)NCCN(C)C)cc4)ncnc32)c1 | 1.36% | 1.5% | 2.1% | 3.48% | 76% | 12.1% | 53.5% | 6.78% | 37.8% | 48.6% | 84.5% | 23.1% | 68.8% | 3.78% | 4.69% | 0.94% | 1.97% | 5.09% | 1.31% | 2.07%
NS(=O)(=O)c1ccc(N/N=C2\C(=O)Nc3ccc(C(=O)NCc4ccncc4)cc32)cc1 | 9.05% | 3.77% | 2.52% | 37.6% | 34.3% | 16.7% | 48.7% | 3.12% | 8.74% | 9.13% | 50.9% | 5.39% | 16.3% | 10.1% | 9.32% | 1.24% | 3.32% | 2.61% | 2.45% | 0.99%
COc1ccc(-c2nn3ncccc3c2-c2ccnc(Nc3ccc(F)c(F)c3)n2)cc1 | 7.17% | 1.8% | 2.27% | 15.1% | 2.1% | 4.09% | 8.94% | 5.19% | 14.8% | 2.85% | 12.1% | 3.38% | 16.5% | 2.75% | 3.2% | 4.32% | 2.06% | 3.12% | 3.47% | 0.92%
Nc1nccc(-c2c(-c3ccc(F)cc3)ncn2C2CCNCC2)n1 | 3.57% and -1.29% | -0.73% and -0.83% | 0.68% and 2.5% | -4.46% and 0.75% | 4.31% and -2.1% | 0.55% and 1.51% | -0.68% and 1.04% | -0.4% and 1.93% | 0.46% and 3.61% | -0.69% and 0.67% | 1.62% and 4.51% | -2.39% and 2.85% | 2.05% and 5.24% | -2.26% and -0.62% | -1.54% and 3.61% | -1.93% and 3.33% | 1.25% and 4.93% | -5.25% and 0.92% | -4.64% and -1.2% | -0.56% and 0.6%
CCS(=O)(=O)c1ccc(OC)c(Nc2ncc(-c3cccc(C(C)=O)c3)o2)c1 | 3.45% | 2.42% | 2.98% | 5.81% | 87.2% | 10.7% | 47.3% | 10.2% | 34.7% | 26.4% | 71.4% | 11% | 71.2% | 1.64% | 3.11% | 2.36% | 2.68% | 2.22% | 3.18% | 0.98%
Cc1cc(O)cc(C)c1/C=C/c1cncc(C(=O)OC(C)(C)C)c1 | 2.6% | 0.53% | 2.82% | 6.3% | 2.14% | 1.44% | 1.34% | 7.66% | 38.6% | 8.16% | 39.1% | 11.3% | 51.5% | 4.61% | 2.33% | 3.02% | 4.74% | 2.54% | 1.64% | 1.16%
CN(C)CCNC(=O)Nc1ccc(N(C)c2ccnc(Nc3ccc(CS(C)(=O)=O)cc3)n2)cc1 | 4.76% | 3.28% | 3.61% | 6.19% | 5.12% | 2.39% | 4.9% | 14.8% | 67.3% | 1.66% | 3.44% | 6.05% | 12.3% | 5.44% | 8.75% | 3.47% | 5.6% | 2.48% | 3.81% | 1.62%
